Test results: paper PMC4336329 (PLoS ONE, 2015)
Among all 310,000 compounds or so, about 14,000 (4.5%) showed an effect of 50% or more. Effects have a minus sign here. Shown is part of a subset that was picked to be rich in strong results.

What follows are compounds tested against human ether-à-go-go-related gene (hERG) potassium channel (human, UniProt Q12809) (assay: primary screen, population patch clamp on CHO cells stably expressing hERG; higher = less effect of the substance).
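Also: peak tail current of the secondary pulse compared with the same well before compound.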

human ether-à-go-go-related gene (hERG) potassium channel, sequence (Q12809 whole entry, looked up): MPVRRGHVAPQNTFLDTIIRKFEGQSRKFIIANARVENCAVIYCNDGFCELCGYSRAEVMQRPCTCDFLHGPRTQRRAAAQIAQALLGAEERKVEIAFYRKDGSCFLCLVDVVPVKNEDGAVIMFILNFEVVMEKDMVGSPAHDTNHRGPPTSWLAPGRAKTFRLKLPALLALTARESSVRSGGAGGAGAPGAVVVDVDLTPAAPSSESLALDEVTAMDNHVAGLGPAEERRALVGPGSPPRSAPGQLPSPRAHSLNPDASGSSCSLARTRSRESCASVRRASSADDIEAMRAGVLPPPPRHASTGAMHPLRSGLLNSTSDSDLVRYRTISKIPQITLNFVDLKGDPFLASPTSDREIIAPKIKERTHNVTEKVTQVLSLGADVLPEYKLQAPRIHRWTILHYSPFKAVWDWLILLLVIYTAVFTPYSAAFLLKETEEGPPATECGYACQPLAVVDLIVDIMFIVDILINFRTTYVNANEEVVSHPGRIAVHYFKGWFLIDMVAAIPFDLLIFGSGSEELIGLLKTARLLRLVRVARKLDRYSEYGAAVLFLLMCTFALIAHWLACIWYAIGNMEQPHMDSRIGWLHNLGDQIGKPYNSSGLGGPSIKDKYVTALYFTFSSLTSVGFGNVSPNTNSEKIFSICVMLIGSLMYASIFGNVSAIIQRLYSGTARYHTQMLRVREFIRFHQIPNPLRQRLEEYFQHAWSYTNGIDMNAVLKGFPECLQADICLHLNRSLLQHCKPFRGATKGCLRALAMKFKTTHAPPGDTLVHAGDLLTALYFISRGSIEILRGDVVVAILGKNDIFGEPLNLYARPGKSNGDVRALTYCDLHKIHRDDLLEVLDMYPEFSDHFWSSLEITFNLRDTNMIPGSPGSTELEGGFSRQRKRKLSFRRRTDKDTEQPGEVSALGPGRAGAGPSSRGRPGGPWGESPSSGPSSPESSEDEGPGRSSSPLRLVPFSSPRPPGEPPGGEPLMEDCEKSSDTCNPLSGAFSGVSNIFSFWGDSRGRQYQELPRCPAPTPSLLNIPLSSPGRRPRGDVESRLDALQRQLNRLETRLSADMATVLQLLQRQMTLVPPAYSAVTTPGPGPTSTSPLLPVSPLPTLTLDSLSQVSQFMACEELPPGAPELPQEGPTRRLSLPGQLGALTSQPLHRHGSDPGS

In order of falling “hERG current change (%, negative = inhibition) at 10uM” value:
1. Cc1ccccc1-n1c(C)c(C#N)c(=O)c(-[n+]2ccccc2)c1[S-]  23.4%
2. CC(C)[C@H](NC(=O)N1CCn2c1nc1ccccc12)C(=O)N[C@@H](C(=O)O)c1ccccc1  17.7%
3. COc1ccc(NC(=O)c2cc3ccccc3[nH]2)cc1  15.4%
4. COc1cccc(/C=C/C(=O)OCC(=O)c2c[nH]c3ccccc23)c1  13%
5. CS(=O)(=O)c1ccc(C(=O)NC2CCCCC2)cc1  12.1%
6. CN1CCN(CCCNC(=O)Cn2ncc3c4ccccc4n(C)c3c2=O)CC1  12%
7. Cc1ccc(S(=O)(=O)N(C)C)cc1NC(=S)N1CCc2ccccc21  11.5%
8. Cc1cc(C)c2c(=O)n(CC(=O)NCCCN3CCOCC3)sc2n1  11.4%
9. CC1CCN(CCCNC(=O)Cn2ncc3c([nH]c4ccccc43)c2=O)CC1  9.35%
10. O=C(CCS(=O)(=O)Cc1ccccc1F)NCCCN1CCCCC1  8.31%
11. O=C1Nc2ccc(Br)cc2C1(O)c1ccc(F)cc1 (stereo not drawn)  7%
12. COc1cc(N(Cc2ccccc2)Cc2ccccc2)c2ncn(C(C)C)c2c1  6.37%
13. Cc1ccc(-c2cc(C(=O)N/N=C/c3ccc(F)cc3)n[nH]2)o1  4.98%
14. Cc1cc(S(=O)(=O)N2CCCC2)ccc1OCC(=O)NCc1ccccn1  4.98%
15. NC(=O)COC(=O)CC(c1ccccc1)c1ccccc1  4.16%
16. O=C(O)CCC(=O)N1CCN(c2nc(-c3ccccc3)c3cc(Br)ccc3n2)CC1  3.79%
17. O=C(NC(=C(Cl)Cl)S(=O)(=O)c1ccc(Cl)cc1)c1ccccc1  3.23%
18. CC(=O)OC1COC(N2CCc3cc([N+](=O)[O-])ccc32)C(OC(C)=O)C1OC(C)=O (stereo not drawn)  2.87%
19. Nc1nc2ccccc2n1/N=C/c1cccnc1  2.44%
20. COc1ccc(CCNC(=O)c2cn3ccc(C)cc3n2)cc1OC  1.66%
21. Nc1cc(=O)[nH]c(SCC(=O)NCC2CCCO2)n1 (stereo not drawn)  1.45%
22. CC(C)n1cnc2c(NCc3ccccc3)nc(NCc3ccccc3)nc21  0.281%
23. CC(C)c1ccc(N(C)C(=O)Cc2c(C(=O)O)n(C)c3ccccc23)cc1  0.167%
24. COCCNC(=O)Cn1cc(S(=O)(=O)N2CCN(c3ccccc3F)CC2)c2ccccc2c1=O  -2.76%
25. Nc1c(C(=O)NCCc2ccccc2)c2nc3ccccc3nc2n1CCN1CCOCC1  -3.49%
26. CCC(C)NC(=O)Cn1cc(S(=O)(=O)N2CCN(c3ccccc3F)CC2)c2ccccc2c1=O (stereo not drawn)  -4.4%
27. COc1ccc(NC2c3ccccc3C(=O)N2c2ccccn2)cc1Cl (stereo not drawn)  -5.24%
28. CCCNC(=O)Cn1sc2nc(C)cc(C)c2c1=O  -6.1%
29. CCn1c(O)c(C=NCc2cccs2)c(=O)[nH]c1=O  -6.15%
30. CCOC(=O)C1CCCN(C(=O)CCCn2nnnc2CN2CCC(C)CC2)C1 (stereo not drawn)  -8.13%
31. COc1ccccc1N(CC(=O)NCc1ccccc1)C(=O)CCC(=O)Nc1cc(C)ccn1  -9.35%
32. Cc1ccccc1CS(=O)(=O)CCC(=O)NCCCN1CCOCC1  -10.6%
33. Cn1c(C(=O)NCCCN2CCN(c3ccccc3F)CC2)cc2c(=O)n(C)c3ccccc3c21  -11.7%
34. CC(O)c1c(OCc2ccccc2)ncnc1OCc1ccccc1 (stereo not drawn)  -15.5%
35. Fc1cnc(N/N=C/c2ccc(-c3ccc(Br)cc3)o2)nc1N1CCOCC1  -15.8%
36. CC(=O)c1nc(N2C(=O)CC(Cc3cccc(C)c3)C2=O)sc1C (stereo not drawn)  -16.3%
37. Cc1ccc2nc(C)c3c(c2c1)OC(C(C)(Cl)Br)C3 (stereo not drawn)  -16.5%
38. CCN(CC)S(=O)(=O)c1ccc(S(=O)(=O)N(CC(=O)Nc2ccccc2)CC2CCCO2)cc1 (stereo not drawn)  -18.6%
39. O=C(Cn1ncc2c([nH]c3ccccc32)c1=O)NCCCN1CCN(c2ccccc2)CC1  -21.5%
40. Nc1c(C(=O)NCCN2CCOCC2)c2nc3ccccc3nc2n1CCc1ccccc1F  -27.2%
41. O=C(Cn1ncc2c(=O)oc3ccccc3c21)NCCN1CCN(c2ccccc2F)CC1  -28.4%
42. COc1cccc(N2CCN(C(=O)C3CCC(=O)N(C4CCCCCC4)C3)CC2)c1 (stereo not drawn)  -32.8%
43. COc1ccc2nc(C)c3c(c2c1)OC(C(C)(Cl)Br)C3 (stereo not drawn)  -34%
44. CC1CCCC(C)N1CCCNC(=O)Cn1ncc2c3ccccc3n(C)c2c1=O (stereo not drawn)  -36.9%
45. CCCCCCC1/C(=N\NC(=O)c2ccccc2)CCC1C(=O)OC (stereo not drawn)  -43.8%
46. Cc1cc(C)c2c(=O)n(CC(=O)NCCCN3CCN(c4ccccc4F)CC3)sc2n1  -55.3%
47. CCCN1CCN(CCCNC(=O)Cn2ncc3c4ccccc4n(C)c3c2=O)CC1  -56.6%
48. Cc1ccccc1CS(=O)(=O)CCC(=O)NCCCN1CCN(c2ccccc2F)CC1  -59.3%
49. O=C(Cn1cc(S(=O)(=O)N2CCN(c3ccccc3F)CC2)c2ccccc2c1=O)NCCCN1CCCCCC1  -61.1%
50. Cc1nc2ccccc2c2c1CC(C(C)(Cl)Br)O2 (stereo not drawn)  -61.6%
51. COc1ccccc1N1CCN(CCCNC(=O)Cn2ncc3c([nH]c4ccccc43)c2=O)CC1  -68.6%
52. CC(C)Cn1c(N)c(C(=O)NCCN2CCOCC2)c2nc3ccccc3nc21  -72.7%
53. CC(C)n1cnc2c(N(C)c3ccccc3)nc(N(CCN(C)C)Cc3ccccc3)nc21  -73.1%
54. Cn1c2ccccc2c2cnn(CC(=O)NCCCN3CCN(c4ccccc4F)CC3)c(=O)c21  -76.3%
